Where “and” joins values, the source holds several entries; their conditions need not be identical. Equal entries are not always repeated. The whole screen tested about 5,500 compounds, of which about 2,000 (36%) were called active. Roughly 18% stayed inconclusive and do not appear here. Rule as the data show it: active = normalized growth mostly below about 0.91 (no sharp cut-off); inconclusive = no clear call, values can overlap the other calls; inactive = mostly above about 0.92. The list shows a part of the results.
Assay: chemical genetic growth profiling, strain panel (AID 1159580);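 also: tested at 20 µM; growth read once vehicle control cultures reached saturation at 30 °C; 1 = growth at the plate median or of vehicle wells; lower values mean less growth of the strain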
Settings: S. cerevisiae deletion strains, growth OD

Measured: normalized growth

COc1cc2c(cc1OC)[C@@]13CCN4CC5=CCOC6CC(=O)N2C1[C@H]6[C@H]5C[C@H]43 (stereo partly drawn)
inactive: locus YAL013W, strain DEP1, active compounds read low 1.02 | locus YAL021C, strain ccr4, active compounds read low 0.983 | locus YAL026C, strain drs2, active compounds read low 0.998 | locus YAL030W, strain snc1, active compounds read low 1 | locus YBL061C, strain skt5, active compounds read low 0.994 | locus YBR009C, strain hhf1, active compounds read low 0.994 | locus YBR021W, strain FUR4, active compounds read low 0.985 | locus YBR023C, strain chs3, active compounds read low 0.989 | locus YBR171W, strain sec66, active compounds read low 0.99 | locus YBR229C, strain ROT2, active compounds read low 1.01 | locus YBR231C, strain swc5, active compounds read low 0.979 | locus YBR279W, strain paf1, active compounds read low 0.993 | locus YCL011C, strain gbp2, active compounds read low 0.988 | locus YCL016C, strain dcc1, active compounds read low 0.986 | locus YCL029C, strain bik1, active compounds read low 1.01 | locus YCL061C, strain MRC1, active compounds read low 0.988 | locus YCL069W, strain vba3, active compounds read low 0.995 | locus YCR088W, strain abp1, active compounds read low 0.994 | locus YDL005C, strain med2, active compounds read low 0.988 | locus YDL035C, strain GPR1, active compounds read low 1.03 | locus YDL040C, strain nat1, active compounds read low 0.983 | locus YDL074C, strain BRE1, active compounds read low 1.03 | locus YDL101C, strain DUN1, active compounds read low 1.02 | locus YDL185W, strain tfp1, active compounds read low 1 | locus YDL192W, strain arf1, active compounds read low 1.01 | locus YDR001C, strain nth1, active compounds read low 0.997 | locus YDR069C, strain doa4, active compounds read low 1 | locus YDR101C, strain arx1, active compounds read low 0.997 | locus YDR137W, strain rgp1, active compounds read low 1 | locus YDR150W, strain NUM1, active compounds read low 1.02 | locus YDR159W, strain sac3, active compounds read low 0.977 | locus YDR162C, strain NBP2, active compounds read low 1.02 | locus YDR195W, strain ref2 0.927 | locus YDR297W, strain sur2, active compounds read low 0.996 | locus YDR318W, strain mcm21, active compounds read low 1.02 | locus YDR334W, strain swr1, active compounds read low 0.986 | locus YDR335W, strain msn5, active compounds read low 0.996 | locus YDR388W, active compounds read low 0.994 | locus YDR392W, strain spt3, active compounds read low 0.999 | locus YDR502C, strain sam2, active compounds read low 1.03 | locus YEL003W, strain gim4, active compounds read low 0.997 | locus YEL037C, strain rad23, active compounds read low 0.989 | locus YEL061C, strain CIN8 (second series), active compounds read low 0.986 | locus YEL061C, strain CIN8, active compounds read low 1.01 | locus YER015W, strain faa2, active compounds read low 0.989 | locus YER016W, strain bim1, active compounds read low 0.989 | locus YER110C, active compounds read low 0.997 | locus YER111C, strain swi4, active compounds read low 0.971 | locus YER155C, strain BEM2 (second series), active compounds read low 0.993 | locus YER155C, strain BEM2, active compounds read low 1.01 | locus YER167W, strain BCK2, active compounds read low 1 | locus YFR010W, strain ubp6, active compounds read low 0.999 | locus YGL078C, strain dbp3, active compounds read low 1.01 | locus YGL086W, strain mad1, active compounds read low 1 | locus YGL167C, strain pmr1, active compounds read low 0.988 | locus YGL173C, strain kem1, active compounds read low 0.982 | locus YGL227W, strain vid30, active compounds read low 0.984 | locus YGL240W, strain doc1, active compounds read low 0.979 | locus YGL248W, strain PDE1, active compounds read low 1.01 | locus YGL253W, strain hxk2, active compounds read low 0.988 | locus YGR078C, strain PAC10, active compounds read low 1.02 | locus YGR135W, strain pre9, active compounds read low 1.01 | locus YGR229C, strain SMI1, active compounds read low 1.04 | locus YGR252W, strain gcn5, active compounds read low 0.994 | locus YHR013C, strain ard1, active compounds read low 0.964 | locus YHR027C, strain rpn1, active compounds read low 0.987 | locus YHR030C, strain SLT2, active compounds read low 1.02 and 1.01 | locus YHR079C, strain IRE1 (second series), active compounds read low 0.996 | locus YHR079C, strain IRE1, active compounds read low 1.09 | locus YHR094C, strain hxt1, active compounds read low 0.977 | locus YHR129C, strain ARP1, active compounds read low 1.02 | locus YHR142W, strain chs7, active compounds read low 0.99 | locus YHR200W, strain rpn10, active compounds read low 0.99 | locus YIL066C, strain RNR3, active compounds read low 1.02 | locus YIL073C, strain SPO22, active compounds read low 1.02 | locus YIL125W, strain kgd1, active compounds read low 1 | locus YIR030C, strain dcg1, active compounds read low 0.996 | locus YJL092W, strain hpr5, active compounds read low 0.984 | locus YJL095W, strain BCK1 (second series), active compounds read low 0.984 | locus YJL095W, strain BCK1, active compounds read low 1.02 and 0.999 | locus YJL115W, strain asf1, active compounds read low 0.993 | locus YJL129C, strain trk1, active compounds read low 0.99 | locus YJL134W, strain LCB3, active compounds read low 1.01 | locus YJL154C, strain vps35, active compounds read low 0.986 | locus YJL164C, strain tpk1, active compounds read low 1.01 | locus YJL166W, strain qcr8, active compounds read low 0.996 | locus YJL168C, strain set2, active compounds read low 1 | locus YJL187C, strain SWE1 (second series), active compounds read low 1.02 | locus YJL187C, strain SWE1, active compounds read low 0.996 | locus YJR043C, strain POL32, active compounds read low 1.04 | locus YJR066W, strain TOR1, active compounds read low 0.973 | locus YJR075W, strain HOC1, active compounds read low 1.02 | locus YKL009W, strain mrt4, active compounds read low 1.04 | locus YKL068W, active compounds read low 0.995 | locus YKL085W, strain MDH1 (second series), active compounds read low 1 | locus YKL085W, strain MDH1, active compounds read low 1 | locus YKL160W, strain elf1, active compounds read low 0.98 | locus YKR001C, strain vps1, active compounds read low 1.01 | locus YKR026C, strain gcn3, active compounds read low 0.991 | locus YKR091W, strain srl3, active compounds read low 0.994 | locus YLL001W, strain dnm1, active compounds read low 0.989 | locus YLL026W, active compounds read low 0.99 | locus YLL041C, strain sdh2, active compounds read low 0.995 | locus YLR027C, strain aat2, active compounds read low 0.996 | locus YLR039C, strain RIC1, active compounds read low 1.04 | locus YLR058C, strain SHM2, active compounds read low 1.02 | locus YLR102C, strain apc9, active compounds read low 0.997 | locus YLR113W, strain HOG1, active compounds read low 0.991 | locus YLR221C, strain rsa3, active compounds read low 0.997 | locus YLR258W, strain gsy2, active compounds read low 0.99 | locus YLR262C, strain YPT6 (second series), active compounds read low 0.988 | locus YLR262C, strain YPT6, active compounds read low 1.05 | locus YLR268W, strain sec22, active compounds read low 1 | locus YLR320W, strain mms22, active compounds read low 0.982 | locus YLR330W, strain CHS5, active compounds read low 1.01 | locus YLR342W, strain FKS1 (second series), active compounds read low 1.02 | locus YLR342W, strain FKS1, active compounds read low 0.989 | locus YLR357W, strain rsc2, active compounds read low 0.983 | locus YLR370C, strain arc18, active compounds read low 0.991 | locus YLR371W, strain rom2, active compounds read low 0.993 | locus YLR384C, strain iki3, active compounds read low 0.995 | locus YLR418C, strain cdc73, active compounds read low 1.01 | locus YML016C, strain PPZ1, active compounds read low 1.01 | locus YML032C, strain rad52, active compounds read low 1.01 | locus YML120C, strain ndi1, active compounds read low 0.981 | locus YML124C, strain tub3, active compounds read low 1 | locus YMR058W, strain fet3, active compounds read low 0.986 | locus YMR078C, strain ctf18, active compounds read low 1 | locus YMR125W, strain sto1, active compounds read low 0.992 | locus YMR129W, active compounds read low 0.997 | locus YMR205C, strain PFK2, active compounds read low 0.973 | locus YMR223W, strain ubp8, active compounds read low 1 | locus YMR231W, strain pep5, active compounds read low 0.995 | locus YMR307W, strain GAS1, active compounds read low 1.05 | locus YNL067W, strain RPL9B, active compounds read low 1.01 | locus YNL071W, strain lat1, active compounds read low 0.997 | locus YNL128W, strain TEP1, active compounds read low 1.03 | locus YNL153C, strain GIM3, active compounds read low 1.02 | locus YNL183C, strain NPR1, active compounds read low 0.968 | locus YNL209W, strain ssb2, active compounds read low 1 | locus YNL233W, strain BNI4, active compounds read low 1.01 | locus YNL248C, strain rpa49, active compounds read low 0.992 | locus YNL250W, strain rad50, active compounds read low 1 | locus YNL271C, strain bni1, active compounds read low 1.01 | locus YNL298W, strain CLA4, active compounds read low 1.01 | locus YNL307C, strain MCK1, active compounds read low 0.996 | locus YNL322C, strain KRE1 (second series), active compounds read low 0.982 | locus YNL322C, strain KRE1, active compounds read low 1.01 | locus YNR049C, strain mso1, active compounds read low 0.989 | locus YNR052C, strain pop2, active compounds read low 0.995 | locus YOL012C, strain htz1 1.21 | locus YOL147C, strain pex11, active compounds read low 0.993 | locus YOR001W, strain rrp6, active compounds read low 0.994 | locus YOR061W, strain CKA2, active compounds read low 1.01 | locus YOR069W, strain VPS5, active compounds read low 1.02 | locus YOR070C, strain gyp1, active compounds read low 0.998 | locus YOR080W, strain dia2, active compounds read low 0.986 | locus YOR083W, strain WHI5, active compounds read low 0.993 | locus YOR106W, strain vam3, active compounds read low 0.997 | locus YOR136W, strain idh2, active compounds read low 0.991 | locus YOR144C, strain elg1, active compounds read low 0.997 | locus YOR184W, strain ser1, active compounds read low 1.02 | locus YOR231W, strain MKK1, active compounds read low 1 | locus YOR265W, strain rbl2, active compounds read low 0.991 | locus YOR270C, strain vph1, active compounds read low 1 | locus YOR290C, strain snf2, active compounds read low 0.99 | locus YOR316C, strain cot1, active compounds read low 0.995 | locus YPL051W, strain arl3, active compounds read low 0.997 | locus YPL055C, strain LGE1, active compounds read low 1.03 | locus YPL078C, strain atp4, active compounds read low 0.988 | locus YPL106C, strain sse1, active compounds read low 0.971 | locus YPL240C, strain hsp82, active compounds read low 0.988 | locus YPL256C, strain CLN2, active compounds read low 0.979 | locus YPR119W, strain clb2, active compounds read low 1 | locus YPR141C, strain kar3, active compounds read low 0.998 | locus YPR163C, strain tif3, active compounds read low 1.01 | locus YPR167C, strain met16, active compounds read low 1.01 | strain wtn01, active compounds read low 1
